Laboratory results reported in PubChem BioAssay AID686978 (National Center for Advancing Translational Sciences (NCATS), 2013).
In all, about 420,000 compounds went through this assay and about 64,000 (15%) were called active. Inconclusive results (about 27%) are left out. A selection follows. Values without a mark were called inactive. The call rests on the fitted dose curve; in most records, active means well fitted inhibition curve with a large enough effect; inconclusive means small, poorly fitted or top-dose-only effect; inactive means flat fitted curve, though single readings scatter.

experiment: qHTS for Inhibitors of human tyrosyl-DNA phosphodiesterase 1 (TDP1): qHTS in cells in absence of CPT; details: DT40 Tdp1-/- hTDP1 cells, no CPT, ATP luminescence, 48 h; activity change, negative = growth inhibition: at 46.2 µM (top of the series); further: nearly all actives have a fitted effect of over 55% in size
Summary of the method: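 Stably hTDP1-transfected Tdp1-null chicken DT40 cells were treated with library compounds minus camptothecin and grown for at least 48 hr at 37 °C, after which cellular ATP was quantified by luminescence.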
On the % scale 0 is the no-effect control and ±100 the full control effect; potency means the concentration at half of the fitted maximal effect.

Row | SMILES | activity change, negative = growth inhibition | Potency
1 | COc1ccccc1C(CNC(=O)c1cccc(NS(=O)(=O)c2ccc(Br)cc2)c1)N(C)C (centres undefined) | – | 18.4 µM (active)
2 | Oc1ccc2ccccc2c1C=Nc1ccccc1 | -14.9% | –
3 | CCC(C)[C@H](NC(=O)N1c2ccccc2NC(=O)[C@@H]1C(C)C)C(=O)N[C@@H](Cc1ccccc1)C(=O)O (some centres undefined) | -4.99% | –
4 | CCN(C(=O)Cn1cc(S(=O)(=O)N2CCN(c3ccccc3F)CC2)c2ccccc2c1=O)c1ccc(C)c(C)c1 | – | 10.3 µM (active)
5 | COc1ccc(COC(=O)NC(C(=O)O)c2ccccc2)cc1 (centres undefined) | -15.9% | –
6 | Clc1ccc(-c2cc(C3CCNCC3)[nH]n2)c(Cl)c1 | – | 20.6 µM (active)
7 | O=C(NCCC1CCCCN1S(=O)(=O)c1ccc(F)cc1)C(=O)NC1CC1 (centres undefined) | -3.26% | –
8 | CCC(C)NC(=O)c1ccccc1NC(=O)c1ccccc1N(C)S(C)(=O)=O (centres undefined) | -19.8% | –
9 | Cc1nnc(SCC(=O)NC(=O)NC2CCCC2)n1N | -14.4% | –
10 | CCc1c(C)sc(NC(=O)C2c3ccccc3Oc3ccccc32)c1C(=O)OC(C)C | 0.406% | –
11 | COc1ccc(C(N)c2csc(NC(=O)Nc3cccc(C(F)(F)F)c3)n2)cc1 (centres undefined) | – | 13 µM (active)
12 | O=C(/C=C/[C@H]1O[C@@H](n2cnc3c(NC(=O)c4ccccc4)ncnc32)[C@H](O)[C@@H]1O)NCc1ccccc1 | -11.2% | –
13 | CC(N)C12CC3CC(CC(O)(C3)C1)C2 (centres undefined) | 4.71% | –
14 | COC(=O)CC1Oc2ccccc2-n2cc(-c3ccccc3)nc21 (centres undefined) | – | 20.6 µM (active)
15 | CN(C)/C=C(/C(=O)c1ccccc1)S(=O)(=O)c1ccc(Cl)cc1 | -0.434% | –
16 | COc1ccccc1-n1c(-c2cc(-c3ccco3)[nH]n2)n[nH]c1=S | -5.33% | –
17 | COc1cc(N2C(=O)c3ccccc3C2=O)c(Cl)cc1C(=O)OCC(=O)N1CCOCC1 | 4.59% | –
18 | Cc1cc(C)cc(OCc2nnc(SCC(=O)Nc3ccccc3)o2)c1 | -0.595% | –
19 | CCCOP(=O)(c1ccc(N(C)C)cc1)C(O)c1cc(OC)c(OC)c(OC)c1 (centres undefined) | -28.2% | –
20 | CC(=O)Nc1ccc(NS(=O)(=O)c2cc(C)sc2C)cc1 | -18.7% | –
21 | COc1cc(CNC(=O)c2cc3n(n2)CCCN(Cc2cccc(F)c2)C3=O)cc(OC)c1OC | – | 20.6 µM (active)
22 | O=C(NC1CCCC1)C(c1c(F)cccc1Cl)N(C(=O)c1csnn1)C1CC1 (centres undefined) | -3.6% | –
23 | Cc1ccc(C(=O)NNC(=O)c2ccc3c(c2)OCCO3)cc1 | 20.7% | –
24 | COC(=O)c1cccc(NC(=O)c2cccc(N3C(=O)CCC3=O)c2)c1 | -4.15% | –
25 | CC1(C)OC(=O)C2=C(CC(c3ccccc3)OC2CCc2ccccc2)O1 (centres undefined) | – | 23.1 µM (active)
26 | CCn1cc(C(=O)NCCO)c(=O)c2cc(F)c(N3CCN(C)CC3)cc21 | 2.98% | –

Row | SMILES | activity change, negative = growth inhibition | Potency
27 | Cc1ccc(S(=O)(=O)N2CCN(C(=O)COC(=O)c3c(C)noc3C)CC2)c(C)c1 | -8.35% | –
28 | CC1(C(=O)Nc2ccc3c(c2)OCCO3)CN(S(C)(=O)=O)CC(=O)N1Cc1cccc(F)c1 (centres undefined) | -7.77% | –
29 | O=C1CC[C@@H]2CC3(C[C@@H]4CCN1[C@H]24)Nc1cc([N+](=O)[O-])ccc1NC3=NC1CCCCC1 (some centres undefined) | 1.51% | –
30 | Cc1ccccc1NC(=O)Cn1c(=O)n(CC2CCCO2)c(=O)c2ccccc21 (centres undefined) | -19.6% | –
31 | Cc1ccc(C(=O)Nc2ccc(OCc3cc(=O)n4c5c(sc4n3)CCCC5)cc2)cc1 | -9.99% | –
32 | COC(=O)CC1=NN(c2ccccc2)C(=O)C1 | 1.46% | –
33 | N/C(=N\OC(=O)CCc1ccccc1)c1ccc(Cl)cc1 | -18.2% | –
34 | Cc1ccc(CSc2nc(-c3ccccc3)c(C#N)c(=O)[nH]2)cc1 | 6.61% | –
35 | Cc1ccc(CNS(=O)(=O)CCNC(=O)c2ccccc2)cc1 | -5.2% | –
36 | CCN(CCCNC(=O)C1CCN(S(=O)(=O)c2cnc[nH]2)CC1)c1ccccc1 | -18.9% | –
37 | CCC(C)(C)NC(=O)C(c1ccccn1)N(C(=O)c1csnn1)c1ccccc1 (centres undefined) | -21.4% | –
38 | COCCn1c(CN2CCC(Cc3ccccc3)CC2)nc2c1c(=O)n(C)c(=O)n2C | – | 7.31 µM (active)
39 | COc1ccc(/C=N/Nc2cc(N3CCOCC3)nc(C)n2)c(OC)c1 | – | 20.6 µM (active)
40 | COC1=C/C(=C/c2c(N)n3nc(CC(=O)N4CCOCC4)sc3nc2=O)C=CC1=O | -9.01% | –
41 | O=C(OCC(=O)N1CCCCCC1)c1ccc(Br)c(S(=O)(=O)N2CCOCC2)c1 | -24.2% | –
42 | CCOc1ccc(-c2ccc(SCC(=O)N3CCOCC3)nn2)cc1 | 2.68% | –
43 | CN(C(=O)CN1C(=O)S/C(=C\c2ccccc2F)C1=O)C1CCS(=O)(=O)C1 (centres undefined) | -1.69% | –
44 | CCOC(=O)c1sc(=NC(=O)/C=C/c2cccs2)n(C)c1C | -22.9% | –
45 | O=[N+]([O-])c1ccc2c(c1)C(O)n1nc(-c3ccccc3)nc1S2 (centres undefined) | -9.02% | –
46 | Cc1ccc(S/C(=N\S(=O)(=O)c2ccc(Cl)cc2)c2ccccc2)cc1 | – | 10.3 µM (active)
47 | COc1ccc(-c2cnc(SCCNC(=O)c3ccc4c(c3)OCO4)[nH]2)cc1 | -8.15% | –
48 | O=C(NN1C(=O)C2C3C=CC(C3)C2C1=O)c1ccco1 (centres undefined) | -3.19% | –
49 | CN(C)C(=S)Nc1ccc(Br)cc1Cl | 4.16% | –
50 | O=C(NCCc1ccccn1)c1cc(-c2ccc(Cl)cc2)nc2ccccc12 | – | 18.4 µM (active)
51 | O=C(O)C1C2C=CC(C2)C1C(=O)N1CCN(CCO)CC1 (centres undefined) | 1.64% | –
52 | CC1(C(=O)NS(=O)(=O)c2cccs2)CCN1C(=O)Cc1ccc(-c2ccccc2)cc1 (centres undefined) | -3.62% | –

Row | SMILES | activity change, negative = growth inhibition | Potency
53 | CC(C)S(=O)(=O)c1oc(-c2ccc(F)cc2)nc1S(=O)(=O)c1ccc(F)cc1 | – | 0.326 µM (active)
54 | COc1ccc([N+](=O)[O-])cc1N(CC(O)CN(CC(C)C)CC(C)C)S(=O)(=O)c1ccc(C)cc1 (centres undefined) | – | 23.1 µM (active)
55 | Nc1nonc1-n1nnc(C(=O)N/N=C/c2c[nH]c3ccccc23)c1-c1ccccc1 | -12.4% | –
56 | CCN(CC)c1ccc(NC(=O)CN2C(=O)c3cccnc3Oc3ccc(Cl)cc32)c(C)c1 | – | 13 µM (active)
57 | COC(=O)[C@@]12C[C@@H](CC(=O)N3CCC(c4ccccc4)CC3)C(=O)N(Cc3ccccc3)C1=CCC(C)(C)C2 | – | 14.6 µM (active)
58 | Cc1csc2ncc(C(=O)N(Cc3ccccc3)c3ccccn3)c(=O)n12 | -24.4% | –
59 | CCOC(=O)COc1nc(C)cc(C(F)(F)F)c1C#N | -3.92% | –
60 | Cc1cc(C)n2nc(C(=O)OC(C)C(=O)c3cc(C)c(C)cc3C)nc2n1 (centres undefined) | -7.26% | –
61 | CC(=O)c1nnn(-c2ccc(Cl)cc2C#N)c1C | -23.2% | –
62 | CC/C(=N/Nc1ccccc1)c1cnnc(SC)n1 | 8.67% | –
63 | CCOc1ccc(N(CC)C(=O)c2cc3c(=O)oc4ccccc4c3s2)cc1 | -25.6% | –
64 | CCc1nccn1S(=O)(=O)c1cc(Br)ccc1Br | -5.02% | –
65 | COc1ccc(/C=N/n2c(C)cc(C)cc2=O)cc1 | -9.69% | –
66 | O=C(CC(c1ccccc1)c1cc(Cl)ccc1O)NCCN1CCOCC1 (centres undefined) | -25.3% | –
67 | CCN(CC)c1ccc(S(=O)(=O)N2CCOCC2)cc1NC(=O)CSc1cccc[n+]1[O-] | -9.38% | –
68 | C=CCOC(=O)C1=C(C)NC(SCC(=O)OCC)=C(C#N)C1c1ccc(C)cc1 (centres undefined) | -15.5% | –
69 | CCOc1cc(/C=N/Nc2cc(C)nc3ccc(C)cc23)ccc1O | – | 25.9 µM (active)
70 | CCCCN(CC)C(=O)c1ccc2c(c1)OCO2 | -22.7% | –
71 | O=C(COc1ccccc1Cl)Nn1cnnc1 | 0.711% | –
72 | Cc1cccc(C(=O)Nc2nnc(Cc3c[nH]c4ccccc34)s2)c1 | -23.7% | –
73 | Cc1c(-c2cccc(Cl)c2)nc2ccccc2c1C(=O)OCC(=O)N(C)C1CCS(=O)(=O)C1 (centres undefined) | -18.4% | –
74 | COc1ccc(S(=O)(=O)N2CCC(C(=O)N3CCOCC3)CC2)cc1OC | -12% | –
75 | Cc1ccc(C)c(NS(=O)(=O)c2c(C)[nH]c(C)c2C(=O)N2CCCCC2)c1 | -1.44% | –
76 | COc1ccc(OC)c(S(=O)(=O)Nc2ccccc2F)c1 | -7.95% | –
77 | COC(=O)c1c(NC(=O)COc2ccc(Cl)cc2Cl)sc2c1CC(C)(C)NC2(C)C | – | 8.2 µM (active)
78 | Cc1nc2c(OCc3cccc(Cl)c3)cccn2c1N(C)CC1CC1 | – | 20.6 µM (active)

Row | SMILES | activity change, negative = growth inhibition | Potency
79 | O=C(Cn1c(-c2cncs2)nc2ccccc21)NC1CCCC1 | -9.17% | –
80 | O=C(CSc1nc(C2CC2)nc2ccccc12)Nc1cccc(O)c1 | -15.2% | –
81 | N#C/C(=C\c1ccccc1F)c1nc2ccccc2c(=O)[nH]1 | -10.4% | –
82 | CC(=O)N1c2ccc(S(=O)(=O)N(C)CC(=O)N(C)Cc3ccccc3)cc2CC1C (centres undefined) | -9.56% | –
83 | CC(C)c1nc(-c2ccccn2)no1 | -11.4% | –
84 | O=C(CSc1nnc(-c2ccc([N+](=O)[O-])cc2)o1)Nc1ccccn1 | -7.37% | –
85 | Clc1ccccc1-c1cc(COc2ccc3ccccc3c2)no1 | -29.6% | –
86 | COc1ccc(CCNC(=O)CSc2nc3[nH]ncc3c(=O)n2-c2cccc(C(F)(F)F)c2)cc1OC | -5.4% | –
87 | COc1ccc(-c2ccc(OC(=O)NC3CCS(=O)(=O)C3)cc2)cc1 (centres undefined) | – | 8.2 µM (active)
88 | Cc1ccc(-c2nnc(Nc3ccc(C(=O)N(C)C)cc3)c3ccccc23)cc1S(N)(=O)=O | -1.51% | –
89 | CS(=O)(=O)N(CC(=O)N1CCN(c2ccc(F)cc2)CC1)C1CCCCC1 | -11.2% | –
90 | COc1ccc([C@H]2N[C@]3(CCCN(Cc4ccco4)C3=O)[C@H]3C(=O)N(C)C(=O)[C@@H]23)cc1 | -28.7% | –
91 | CC(Sc1ncnc2c1cnn2-c1ccccc1)C(=O)Nc1ccc(N2CCOCC2)cc1 (centres undefined) | -1.88% | –
92 | O=C(CNCc1ccco1)Nc1cc(S(=O)(=O)N2CCOCC2)ccc1N1CCCC1 | -0.457% | –
93 | O=[N+]([O-])c1ccc(Oc2ccc(F)cc2Br)c2ccncc12 | – | 23.1 µM (active)
94 | O=C(NCCc1ccc(Cl)cc1)C1CC(=O)N(C2CCCCC2)C1 (centres undefined) | -11.3% | –
95 | Cc1c(/C=N\NC(=O)c2cc3ccccc3o2)c2ccccc2n1C | – | 3.66 µM (active)
96 | Cc1ccc(NC(=O)CCN2C(=O)c3ccccc3C2=O)cc1C | 3.57% | –
97 | COc1ccc(C(=O)Nc2ccc(NC(=O)C(C)C)nc2)cc1 | -7.31% | –
98 | CCN(CC)c1ccc(C(=O)c2cnc(/N=C/N(C)C)s2)cc1 | 1.44% | –
99 | COc1ccc2c(c1OC)C(=O)OC2c1c(O)nc(SC)n(-c2ccccc2)c1=O (centres undefined) | 2.17% | –
100 | Cc1nnc(NCCO)c2ccccc12 | -3.13% | –
101 | CC1CC(C)(C)NC(=S)N1CCC(=O)N1CCN(Cc2ccccc2)CC1 (centres undefined) | -5.4% | –
102 | O=C(CSc1nnc(N2CCOCC2)n1-c1cccc(F)c1)N1CCN(c2ccccn2)CC1 | -13.3% | –
103 | Cn1nnnc1NCc1ccc(Cl)c(Cl)c1 | -15% | –
104 | Cc1nnc(SCC(=O)NNC(=O)c2ccc(Cl)cc2)n1CC1CCCO1 (centres undefined) | -3.71% | –
